Measurements: PubChem BioAssay (Tox21)
Several values for one entry are separate records, joined by “and”; a condition that tells them apart may be missing. Identical values can stand only once. Inconclusive results are not listed. More than one record can exist for a structure, and the calls need not agree. Activity calls are given as the source filed them. Unless noted, the call rests on the fitted dose curve; in most records, active means well fitted curve in the direction sought with a large enough effect in the repeat runs; inconclusive means weak or mixed curves; inactive means no such curve, though single readings can be large; an effect the other way counts as inactive or inconclusive.

Tests used:
[1] = qHTS assay to identify small molecule HDAC inhibitors - cell viability counter screen (AID 1259365); further: series mostly up to about 92 µM; nearly all actives have a fitted effect of over 50% in size
Summary of the method: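 Wild-type HCT-116 cells, 1,500/well, cultured overnight, then compound-treated 2 h at 37 C. Viability measured as ATP luminescence with CellTiter-Glo after 30 min at room temperature.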

[2] = qHTS assay to identify small molecule agonists of the sonic hedgehog signaling (Shh) pathway - cell viability counter screen (AID 1259366); further: nearly all actives have a fitted effect of over 50% in size; further: potency means the concentration at half of the fitted maximal effect
Summary of the method: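 NIH/3T3-derived Gli1-Luc reporter cells, 2,000 per well, received compound after 4 h and were treated about 23 h at 37C. Viability measured in the same wells by CellTiter-Fluor fluorescence after 1 h.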

[3] = qHTS assay to identify small molecule antagonists of the sonic hedgehog signaling (Shh) pathway - cell viability counter screen (AID 1259367); further: nearly all actives have a fitted effect of over 55% in size; further: potency means the concentration at half of the fitted maximal effect
Summary of the method: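 Viability was read by CellTiter-Fluor fluorescence in the same wells, reagent added 23 hr into compound treatment and incubated 1 hr at 37C. The 3T3 Gli1-Luc reporter cells (2,000/well) received conditioned medium after compound and ran 24 hr.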

[4] = qHTS assay to identify small molecule agonists of the sonic hedgehog signaling (Shh) pathway (AID 1259368; calls by dose curve;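 further: NIH/3T3-derived 3T3Gli1-Luc cells carrying a stable Gli1-driven firefly luciferase reporter; series mostly up to about 92 µM; nearly all actives have a fitted effect of over 15% in size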)
Summary of the method: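 Read-out: firefly luciferase luminescence from a Gli1 response element reporter stably integrated in NIH/3T3-derived 3T3Gli1-Luc cells, measured 30 min at room temperature after reagent addition. Compound exposure lasted 24 hr at 37 C, 5% CO2.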

[5] = qHTS assay to identify small molecule antagonists of the sonic hedgehog signaling (Shh) pathway (AID 1259369; calls by dose curve; further: nearly all actives have a fitted effect of over 45% in size; further: potency means the concentration at half of the fitted maximal effect)
Summary of the method: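 Luminescence readout: firefly Luc under Gli1 response element in 3T3Gli1-Luc cells (NIH/3T3 clone). Antagonist mode, stimulation by conditioned medium; compound exposure 24hr at 37 C, 5% CO2.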

[6] = molecular target: Estrogen receptor beta (Homo sapiens) (UniProt Q92731); experiment: qHTS assay to identify small molecule agonists of the estrogen receptor beta (ER-beta) signaling pathway (AID 1259377; active means well fitted activation curve with a large enough effect in the signal ratio in the repeat runs, not every such curve was filed as active; the % refers to the signal ratio)
Sequence of Estrogen receptor beta (Homo sapiens) (Q92731 whole entry, looked up): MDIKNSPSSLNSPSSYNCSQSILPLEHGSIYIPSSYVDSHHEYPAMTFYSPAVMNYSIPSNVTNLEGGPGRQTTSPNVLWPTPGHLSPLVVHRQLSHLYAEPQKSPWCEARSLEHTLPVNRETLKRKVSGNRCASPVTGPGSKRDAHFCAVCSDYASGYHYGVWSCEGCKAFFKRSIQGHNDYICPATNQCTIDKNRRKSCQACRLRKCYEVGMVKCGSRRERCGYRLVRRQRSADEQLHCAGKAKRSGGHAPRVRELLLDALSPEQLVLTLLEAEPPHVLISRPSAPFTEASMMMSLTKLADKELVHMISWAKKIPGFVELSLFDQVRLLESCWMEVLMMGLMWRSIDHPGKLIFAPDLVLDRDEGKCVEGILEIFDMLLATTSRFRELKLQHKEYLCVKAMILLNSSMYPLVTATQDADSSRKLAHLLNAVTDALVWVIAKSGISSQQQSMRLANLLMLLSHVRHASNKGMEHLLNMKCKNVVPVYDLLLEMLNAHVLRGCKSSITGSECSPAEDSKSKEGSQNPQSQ
Summary of the method: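 ER-beta-UAS-bla HEK293T cells in medium with 2% charcoal-stripped FBS were exposed to compounds for 16 h at 37C. Beta-lactamase reporter activity was read as fluorescence after 2 h with LiveBLAzer B/G FRET substrate at room temperature.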

[7] = molecular target: Estrogen receptor beta (Homo sapiens) (UniProt Q92731); experiment: qHTS assay to identify small molecule antagonists of the estrogen receptor beta (ER-beta) signaling pathway (AID 1259378; active means well fitted inhibition curve with a large enough effect in the signal ratio in the repeat runs, not every such curve was filed as active; the % refers to the signal ratio)
Summary of the method: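 Antagonist mode: compounds added to beta-lactamase reporter HEK293T ER-beta-UAS cells stimulated with E2 (1nM final), 16 hr at 37C. LiveBLAzer B/G FRET substrate, 2 hours room temperature, fluorescence read-out.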

[8] = qHTS assay to identify small molecule agonists of the androgen receptor (AR) signaling pathway in the presence of an antagonist - cell viability counter screen (AID 1259379);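 further: MDA-kb2 human breast cancer cells carrying an MMTV luciferase reporter; series mostly up to about 92 µM; nearly all actives have a fitted effect of over 25% in size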
Summary of the method: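 Viability counter screen: CellTiter-Fluor fluorescence, measured in the same wells as the luciferase read-out. MDA-kb2 cells, 3,000/well, with nilutamide at 3.0uM final and compounds at 15 concentrations, 16 hr at 37C, 0% CO2.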

[9] = qHTS assay to identify small molecule agonists of the estrogen receptor beta (ER-beta) signaling pathway - cell viability counter screen (AID 1259380); further: nearly all actives have a fitted effect of over 30% in size; further: potency means the concentration at half of the fitted maximal effect
Summary of the method: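 Luminescence read-out (CellTiter-Glo, 30 min, room temp) taken in the same wells as the beta-lactamase reporter assay; ER-beta-UAS-bla HEK293T cells exposed to DMSO-dissolved compounds for 16 hr at 37C in 2% charcoal-stripped FBS medium.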

[10] = qHTS assay to identify small molecule antagonists of the estrogen receptor beta (ER-beta) signaling pathway - cell viability counter screen (AID 1259382);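 further: HEK293T cells carrying ER-beta-UAS-bla reporter stimulated with estradiol; series mostly up to about 92 µM; nearly all actives have a fitted effect of over 55% in size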
Summary of the method: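 Luminescent ATP read-out (CellTiter-Glo, 30 min, RT) taken in the same wells as the bla reporter assay. HEK293T ER-beta-UAS-bla cells in 2% charcoal-stripped FBS were exposed to compounds with 1nM E2 for 16 hr at 37C.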

[11] = qHTS assay to identify small molecule agonists of the estrogen receptor alpha (ER-alpha) signaling pathway in the presence of an antagonist - cell viability counter screen (AID 1259386);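 further: series mostly up to about 92 µM; cells exposed to compounds for 22 h at 37 °C before the viability read; nearly all actives have a fitted effect of over 30% in size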
Summary of the method: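 Read-out: CellTiter-Fluor fluorescence after 1hr reagent incubation, measured in the same wells as the luciferase readout. VM7Luc4E2 cells were exposed to 15 compound concentrations with 10.0nM ICI-182,780 for 22hr at 37C.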

[12] = molecular target: Progesterone receptor (Homo sapiens) (UniProt P06401); experiment: qHTS assay to identify small molecule agonists of the progesterone receptor (PR) signaling pathway (AID 1346784; calls by dose curve; further: nearly all actives have a fitted effect of over 30% in size)
Sequence of Progesterone receptor (Homo sapiens) (P06401 whole entry, looked up): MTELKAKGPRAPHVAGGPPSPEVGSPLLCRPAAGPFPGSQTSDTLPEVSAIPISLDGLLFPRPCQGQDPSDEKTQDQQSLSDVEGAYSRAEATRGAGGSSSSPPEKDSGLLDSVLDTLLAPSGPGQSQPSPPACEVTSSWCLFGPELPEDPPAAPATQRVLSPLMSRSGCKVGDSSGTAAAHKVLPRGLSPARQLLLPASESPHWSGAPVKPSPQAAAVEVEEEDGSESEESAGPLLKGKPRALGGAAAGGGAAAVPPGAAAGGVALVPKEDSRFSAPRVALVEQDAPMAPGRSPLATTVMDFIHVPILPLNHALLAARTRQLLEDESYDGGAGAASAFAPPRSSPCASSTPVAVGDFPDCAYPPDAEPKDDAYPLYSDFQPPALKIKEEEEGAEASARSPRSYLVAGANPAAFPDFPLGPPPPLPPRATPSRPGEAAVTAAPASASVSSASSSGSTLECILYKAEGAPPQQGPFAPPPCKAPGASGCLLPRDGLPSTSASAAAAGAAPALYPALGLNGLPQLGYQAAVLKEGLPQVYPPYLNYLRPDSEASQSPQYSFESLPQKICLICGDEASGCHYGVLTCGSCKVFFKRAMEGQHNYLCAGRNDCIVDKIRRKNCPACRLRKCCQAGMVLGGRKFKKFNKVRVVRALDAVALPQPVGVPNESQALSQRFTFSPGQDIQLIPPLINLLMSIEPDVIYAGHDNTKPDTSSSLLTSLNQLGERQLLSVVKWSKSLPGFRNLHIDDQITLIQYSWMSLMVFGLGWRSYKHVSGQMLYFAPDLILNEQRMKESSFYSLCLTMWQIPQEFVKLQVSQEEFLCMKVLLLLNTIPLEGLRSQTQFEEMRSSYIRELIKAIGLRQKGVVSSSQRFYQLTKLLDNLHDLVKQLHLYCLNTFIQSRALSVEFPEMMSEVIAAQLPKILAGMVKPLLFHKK
Summary of the method: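 PR-UAS-bla HEK 293T cells (beta-lactamase reporter under UAS) in 2% charcoal-stripped FBS, dosed with 23 nL compound after 6 hr, incubated 16hr at 37C. LiveBLAzer B/G FRET substrate added, fluorescence read after 2 hours.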

[13] = molecular target: Progesterone receptor (Homo sapiens) (UniProt P06401); experiment: qHTS assay to identify small molecule antagonists of the progesterone receptor (PR) signaling pathway (AID 1346795; active means well fitted inhibition curve with a large enough effect in the signal ratio in the repeat runs, not every such curve was filed as active; the % refers to the signal ratio)
Summary of the method: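 PR-UAS-bla HEK293T cells with beta-lactamase reporter under UAS control, in 2% charcoal-stripped FBS, treated with compounds plus 1 nM promegestone (R5020, final) for 16 hr at 37C. Read-out: FRET beta-lactamase substrate fluorescence after 2 hr at room temperature.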

[14] = qHTS assay to identify small molecule antagonists of the progesterone receptor (PR) signaling pathway - cell viability counter screen (AID 1346798); further: nearly all actives have a fitted effect of over 50% in size; further: potency means the concentration at half of the fitted maximal effect
Summary of the method: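 PR-UAS-bla HEK293T cells, 3,000/well in 2% charcoal-stripped FBS medium, dosed with compounds plus R5020 agonist and incubated 16 h at 37C. Viability then measured in the same wells by CellTiter-Glo luminescence after 30 min at RT.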

[15] = qHTS assay to identify small molecule agonists of the progesterone receptor (PR) signaling pathway - cell viability counter screen (AID 1346799; calls by dose curve; further: nearly all actives have a fitted effect of over 45% in size)
Summary of the method: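 Counter screen in the PR-UAS-bla HEK293T wells (2% charcoal-stripped FBS, 16 h compound exposure at 37 C) after the bla read. CellTiter-Glo added, 30 min at room temperature, luminescence read as cell viability.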

[16] = qHTS assay to identify small molecule antagonists of the TGF-beta/Smad signaling pathway - cell viability counter screen (AID 1346824); further: nearly all actives have a fitted effect of over 50% in size
Summary of the method: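 Cytotoxicity counter-screen run in the same wells as the beta-lactamase Smad reporter read: CellTiter-Glo luminescence after 30 min at room temperature. HEK 293T SBE-bla cells had 5 hr compound exposure at 37 C with TGF-beta1 (0.25 ng/mL stock).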

[17] = molecular target: Estrogen receptor (Homo sapiens) (UniProt P03372); experiment: qHTS assay to identify small molecule agonists of the estrogen receptor alpha (ER-alpha) signaling pathway in the presence of an antagonist (AID 1259383; calls by dose curve; further: top concentration of the series differs between compounds; nearly all actives have a fitted effect of over 15% in size)
Sequence of Estrogen receptor (Homo sapiens) (P03372 whole entry, looked up): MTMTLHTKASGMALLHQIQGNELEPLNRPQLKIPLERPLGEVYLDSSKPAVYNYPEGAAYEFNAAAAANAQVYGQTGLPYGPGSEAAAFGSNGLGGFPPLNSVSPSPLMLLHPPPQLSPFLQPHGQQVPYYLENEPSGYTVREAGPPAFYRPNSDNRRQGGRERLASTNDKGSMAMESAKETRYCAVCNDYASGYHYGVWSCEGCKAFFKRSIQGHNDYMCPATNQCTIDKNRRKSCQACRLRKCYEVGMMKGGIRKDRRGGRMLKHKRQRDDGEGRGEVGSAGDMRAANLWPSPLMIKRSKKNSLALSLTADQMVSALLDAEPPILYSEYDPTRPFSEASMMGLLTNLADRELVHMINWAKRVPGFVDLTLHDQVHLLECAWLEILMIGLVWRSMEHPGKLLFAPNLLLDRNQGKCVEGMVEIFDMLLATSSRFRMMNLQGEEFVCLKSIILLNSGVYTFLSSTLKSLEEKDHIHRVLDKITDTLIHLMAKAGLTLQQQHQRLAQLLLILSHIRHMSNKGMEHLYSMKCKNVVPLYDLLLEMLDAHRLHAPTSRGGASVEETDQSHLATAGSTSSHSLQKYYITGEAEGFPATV
Summary of the method: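 Luciferase luminescence (ONE-Glo, 30min at room temperature) measured in VM7Luc4E2 cells after 22hr compound exposure at 15 concentrations, with 10.0nM ICI-182,780 final present; cells express endogenous ER-alpha and carry four EREs upstream of luciferase.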

[18] = qHTS assay to identify small molecule agonists or antagonists of the thyroid stimulating hormone receptor (TSHR) signaling pathway - wild type cell line counter screen (AID 1259384; calls by dose curve)
Summary of the method: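 Counter screen in untransfected Hek293: compounds (15-point titration, triplicate) plus phosphodiesterase inhibitor Ro20-1724 added after 18 h plating; 30 min RT. Intracellular cAMP via competitive d2/cryptate immunoassay, 1 h incubation.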

[19] = molecular target: Thyrotropin receptor (Homo sapiens) (UniProt P16473); experiment: qHTS assay to identify small molecule antagonists of the thyroid stimulating hormone receptor (TSHR) signaling pathway (AID 1259385; calls by dose curve; further: nearly all actives have a fitted effect of over 20% in size)
Sequence of Thyrotropin receptor (Homo sapiens) (P16473 whole entry, looked up): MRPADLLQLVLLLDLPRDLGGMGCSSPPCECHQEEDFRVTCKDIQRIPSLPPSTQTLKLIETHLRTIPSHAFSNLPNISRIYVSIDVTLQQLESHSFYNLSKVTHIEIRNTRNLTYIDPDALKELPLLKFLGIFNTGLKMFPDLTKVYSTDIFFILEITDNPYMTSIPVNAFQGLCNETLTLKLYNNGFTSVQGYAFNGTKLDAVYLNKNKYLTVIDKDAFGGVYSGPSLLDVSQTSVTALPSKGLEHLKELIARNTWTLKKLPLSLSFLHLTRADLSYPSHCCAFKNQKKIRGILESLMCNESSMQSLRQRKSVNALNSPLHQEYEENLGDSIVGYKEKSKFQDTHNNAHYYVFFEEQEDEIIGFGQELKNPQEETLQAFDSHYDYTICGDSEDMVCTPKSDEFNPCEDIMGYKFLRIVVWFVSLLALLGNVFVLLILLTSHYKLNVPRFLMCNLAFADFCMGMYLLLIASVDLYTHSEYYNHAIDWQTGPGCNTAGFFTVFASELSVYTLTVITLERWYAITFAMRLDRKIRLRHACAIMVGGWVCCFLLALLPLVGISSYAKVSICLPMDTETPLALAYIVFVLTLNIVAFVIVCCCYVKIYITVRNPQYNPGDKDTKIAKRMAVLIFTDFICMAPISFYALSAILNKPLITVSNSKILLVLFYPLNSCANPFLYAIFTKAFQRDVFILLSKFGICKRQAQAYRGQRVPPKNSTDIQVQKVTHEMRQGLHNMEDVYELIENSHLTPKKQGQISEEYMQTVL
Summary of the method: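 Antagonist mode: compound-treated TSHR-expressing HEK293 cells were stimulated with 1.5 ng/mL TSH (final) in presence of Ro20-1724 for 30 min at RT. HTRF cAMP detection after 1 h; each compound tested at 15 concentrations, triplicate.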

[20] = molecular target: Androgen receptor (Homo sapiens) (UniProt P10275); experiment: qHTS assay to identify small molecule agonists of the androgen receptor (AR) signaling pathway in the presence of an antagonist (AID 1259381; calls by dose curve; further: nearly all actives have a fitted effect of over 15% in size)
Sequence of Androgen receptor (Homo sapiens) (P10275 whole entry, looked up): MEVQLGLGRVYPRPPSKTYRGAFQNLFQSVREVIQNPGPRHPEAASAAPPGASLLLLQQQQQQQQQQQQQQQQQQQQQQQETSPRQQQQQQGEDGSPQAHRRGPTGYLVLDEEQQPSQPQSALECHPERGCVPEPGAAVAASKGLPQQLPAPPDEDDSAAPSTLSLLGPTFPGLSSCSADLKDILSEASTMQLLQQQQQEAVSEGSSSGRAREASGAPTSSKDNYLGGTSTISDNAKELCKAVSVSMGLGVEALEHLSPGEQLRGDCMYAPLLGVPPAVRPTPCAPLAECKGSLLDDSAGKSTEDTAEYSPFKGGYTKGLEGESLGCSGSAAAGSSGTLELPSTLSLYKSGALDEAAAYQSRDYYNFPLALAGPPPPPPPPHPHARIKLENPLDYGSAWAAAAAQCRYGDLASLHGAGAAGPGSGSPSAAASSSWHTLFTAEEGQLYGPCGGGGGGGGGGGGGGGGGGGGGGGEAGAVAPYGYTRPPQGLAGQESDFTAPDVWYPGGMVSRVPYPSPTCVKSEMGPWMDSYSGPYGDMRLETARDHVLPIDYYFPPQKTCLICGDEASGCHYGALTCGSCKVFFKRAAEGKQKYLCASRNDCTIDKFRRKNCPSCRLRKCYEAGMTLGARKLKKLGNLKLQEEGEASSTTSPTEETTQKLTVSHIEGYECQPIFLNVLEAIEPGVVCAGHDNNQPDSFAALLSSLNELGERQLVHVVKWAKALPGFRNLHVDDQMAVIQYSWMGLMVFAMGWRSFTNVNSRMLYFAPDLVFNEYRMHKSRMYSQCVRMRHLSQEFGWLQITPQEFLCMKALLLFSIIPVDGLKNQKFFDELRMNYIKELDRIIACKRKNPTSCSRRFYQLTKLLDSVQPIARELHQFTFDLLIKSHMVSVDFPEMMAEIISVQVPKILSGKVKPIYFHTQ
Summary of the method: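 Luciferase read-out (ONE-Glo, 30min room temperature) in MDA-kb2 MMTV-reporter cells; agonist mode run in presence of AR antagonist nilutamide, 3.0uM final. Compounds tested as 15-point series, 16hr exposure at 37C, 0% CO2.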

Measured: Potency

CCCCCCOCCO
not listed: [17] | [18] | [19] | [20]
inactive: all other assays above

O=C(O)CC(C(=O)O)C(CC(=O)O)C(=O)O (configuration not stated)
not listed: [6] | [7] | [20]
inactive: all other assays above

OCc1cccnc1
not listed: [6] | [7] | [17] | [18] | [19] | [20]
inactive: all other assays above

C=CCOC(=O)c1ccccc1C(=O)OCC=C
not listed: [6] | [7] | [20]
inactive: all other assays above

O=C(O)c1cc(C(=O)O)cc(S(=O)(=O)O)c1
not listed: [6] | [7] | [17] | [20]
inactive: all other assays above

CCCCCOC(C)=O
inactive and 27.3 µM (active): [5]
not listed: [6] | [7] | [13] | [20]
inactive: all other assays above

COS(C)(=O)=O
not listed: [6] | [7] | [12] | [13] | [17] | [20]
inactive: all other assays above

CCCCCCCCCCCCCCO
not listed: [5] | [20]
inactive: all other assays above

CN(C)CCC(c1ccc(Cl)cc1)c1ccccn1 (configuration not stated)
61.3 µM (active) and inactive: [2]
active: [3] 68.7 µM | [5] 24.4 µM and 17.2 µM | [9] 48.7 µM | [14] 54.6 µM
not listed: [6] | [7] | [10] | [15] | [17] | [20]
inactive: all other assays above

CCCCOC(=O)COc1ccc(Cl)cc1Cl
not listed: [6] | [7] | [17] | [20]
inactive: all other assays above

Cc1cnc(C(=O)NCCc2ccc(S(=O)(=O)NC(=O)NC3CCCCC3)cc2)cn1
not listed: [6] | [17] | [20]
inactive: all other assays above

CC(O)COCC(C)O (configuration not stated)
not listed: [6] | [7] | [17] | [20]
inactive: all other assays above

CCN(CC)c1ccc(C(=O)c2ccccc2C(=O)O)c(O)c1
not listed: [9] | [20]
inactive: all other assays above

CCCCC(CC)COC(=O)CS (configuration not stated)
not listed: [6] | [7] | [17] | [20]
inactive: all other assays above

CCCCCCCCCCCCOCCO
27.3 µM (active) and inactive: [5]
48.6 µM (active) and inactive: [3]
not listed: [6] | [7] | [13] | [14] | [17]
inactive: all other assays above

Cc1occc(=O)c1O
not listed: [6] | [7] | [17] | [20]
inactive: all other assays above

O=[N+]([O-])c1ccc(/C=C/c2ccc([N+](=O)[O-])cc2S(=O)(=O)O)c(S(=O)(=O)O)c1
not listed: [17] | [18] | [19] | [20]
inactive: all other assays above
